# High-throughput results (PubChem)
# FBW7 act: human FBW7 E3 ligase activation, primary screen; AlphaScreen FBW7–phospho-cyclin E peptide binding, activator screen; normalized activity (activation), % at 26.1 µM; Q969H0; actives 0.13% (n = 650,000); in the data active = normalized activity above about 1.9%;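 also: purified mutant Fbw7 with reduced substrate affinity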
# MITF inh: human MITF inhibition, primary screen. O75030. AlphaScreen MITF homodimerization, bead proximity signal. inhibition, % at 2.6 µM. actives 0.91% (n = 650,000); in the data active = inhibition above about 50%;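 also: 0% = vehicle wells with protein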
# Target sequence (O75030 whole entry, looked up): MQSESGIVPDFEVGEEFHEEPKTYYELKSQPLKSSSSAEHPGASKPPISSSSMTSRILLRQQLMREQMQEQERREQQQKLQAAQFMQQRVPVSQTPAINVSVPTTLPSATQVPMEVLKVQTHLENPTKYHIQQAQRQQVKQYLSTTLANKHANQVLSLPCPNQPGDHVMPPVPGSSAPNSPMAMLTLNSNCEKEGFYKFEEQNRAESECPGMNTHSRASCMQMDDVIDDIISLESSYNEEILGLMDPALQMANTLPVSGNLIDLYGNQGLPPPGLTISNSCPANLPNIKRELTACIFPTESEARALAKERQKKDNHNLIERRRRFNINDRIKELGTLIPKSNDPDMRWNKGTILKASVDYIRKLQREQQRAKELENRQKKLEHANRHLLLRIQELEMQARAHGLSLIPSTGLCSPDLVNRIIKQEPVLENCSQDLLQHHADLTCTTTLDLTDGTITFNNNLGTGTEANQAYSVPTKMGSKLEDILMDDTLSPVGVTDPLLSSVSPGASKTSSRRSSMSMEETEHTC
# TEAD-YAP block: TEAD-YAP interaction inhibition; inhibition, % at 9.12 µM; HEK-TIYL cells, TEAD-Gal4/YAP UAS-luciferase luminescence; actives 1.4% (n = 640,000); in the data active = inhibition above about 32%;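 also: 0% = median of test compound wells and 100% = reference inhibitor wells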
# GPR151 activ: activates the human receptor GPR151; Q8TDV0; PathHunter beta-arrestin GPR151 cells, luminescence; activation, % at 11.2 µM; actives 1% (n = 650,000); in the data active = activation above about 4.9%;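 also: 0% = median of compound wells and 100% = cells with positive control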
# Numbers without * were called inactive; . = no result shown; ! = not confirmed by another sample. Most compounds without a hit are left out; they make up all but 3.5% or so of the library.
SMILES,FBW7 act,MITF inh,TEAD-YAP block,GPR151 activ
C[C@H]1[C@@H](OC(=O)CCC(=O)O)O[C@@H]2OC3(C)CC[C@H]4[C@H](C)CC[C@@H]1[C@@]24OO3,0,-1,82*,0
CC1(C)Cc2cccc(OCC(=O)OCC(=O)Nc3ccc([N+](=O)[O-])cc3C#N)c2O1,0,-4,-2,0
CCOc1ccc(C2=NC(c3cccc(F)c3)NC(c3cc(Br)ccc3O)C2)cc1 (stereo not given),0,-2,-10,-1
C/C(=N/N1CCN(C)CC1)c1c(C(F)(F)F)[nH]n(-c2nc3ccccc3s2)c1=O,0,8,49*,-8
Clc1nc2ncccc2nc1-c1ccccc1,0,-7,41*,1
COc1cc(CN2CCc3c(nc(N4CCC(C)CC4)[nH]c3=O)C2)ccc1O,0,4,-6,0
COC(=O)C1=C(C)NC2=C(C(=O)CC(c3ccc(OC)cc3)C2)C1c1ccc(OC)c(Br)c1 (stereo not given),0,-15,7,0
Oc1ccc(-c2cnc3ccc(NCc4cccs4)nn23)cc1,0,-12,62*,3
CC[N+]1=C(C)C(C)(C)c2cc(C)ccc21,0,16,50*,0
Cc1csc(SCc2nc(N)nc(Nc3ccccc3C)n2)n1,0,-5,-49,0
CCNC(=O)/C(C#N)=C/c1c(Oc2cccc(C)c2C)nc2ccccn2c1=O,0,-10,42*,-4
Cc1cc2[nH]c(=S)n(Cc3ccccc3Cl)c2cc1C,0,0,50*,2
O=c1cc(-c2ccccc2)oc2cc(O)ccc12,0,-6,51*!,-2
COC(=O)CSc1nnc(-c2ccc(C(C)(C)C)cc2)o1,0,1,66*,-1
CC(C)c1ccc2oc(-c3ccc(Cl)c(NC(=O)COc4ccc(Cl)cc4)c3)nc2c1,0,-7,-6,0
COC(=O)c1sc(SC)nc1Nc1ccnc(Nc2cc(OC)ccc2OC)c1,0,9,48*,5
COc1ccc(CN2CCN(S(=O)(=O)c3ccc(NC(C)=O)cc3)CC2)cc1OCc1ccccc1,0,46,35*,1
CCCOC(=O)c1cccc(NC(=O)COc2ccc(C)cc2Br)c1,1,-5,92*,-1
CCOCCCNC(=O)/C(C#N)=C/c1c(Oc2ccccc2C)nc2c(C)cccn2c1=O,0,4,32*,0
Nc1nc(SCC(=O)NC2CCCCC2)nc2sc3c(c12)CCCC3,1,7,53*,-2
COCCNC(=O)c1nc(-c2ccccc2)oc1C(F)(F)F,0,2,0,1
CCNc1nc2c(c(=O)n(C)c(=O)n2C)n1CCc1ccccc1,0,3,33*,1
COc1ccc(S(=O)(=O)NC(C(C)C)C(C)C)cc1I,0,-1,-2,3
Cc1c(C(=O)Nc2ccc3c(c2)OCO3)oc2ccc3c(c12)C(=O)CC(C)(C)O3,0,1,42*,0
CC1C/C(=C/c2ccccn2)C(=O)/C(=C/c2ccccn2)C1 (stereo not given),0,1,80*,1
SMILES,FBW7 act,MITF inh,TEAD-YAP block,GPR151 activ
Cc1ccc(C(=O)Cn2cncn2)cc1,0,2,4,2
CC(C)(C)c1ccc(Oc2c(C(F)(F)F)oc3cc(O)ccc3c2=O)cc1,0,-1,88*,1
CSCCCN1CCOc2ccc(C(O)CC(C)C)cc2C1 (stereo not given),0,13,-3,0
Cc1ccoc1C(=O)N1CCC(Oc2ccc(C(=O)NCCc3ccccc3)cc2)CC1,0,-16,83*,1
CC(C)CC(NC(=O)c1ccc(Cl)cc1Cl)C(=O)O (stereo not given),0,6,-1,-1
CC(=O)N(C1=C(N2CCOCC2)C(=O)c2ccccc2C1=O)c1ccc(F)c(F)c1,0,24,32*,1
O=C(c1ccc2cncc(-c3cc4ccccc4o3)c2n1)N1CCOCC1,-1,18,23,1
COc1ccc2nc(NC(=O)c3cccc(I)c3)sc2c1,0,15,-51,-2
CC1=NN(c2nc3ccccc3s2)C(=O)/C1=C(\C)N(C)C,0,5,43*,-10
CCN1CCN(CC(=O)Nc2ccc(C)cc2)C(=O)C1=O,0,7,-9,1
Cc1ccc(S(=O)(=O)N2CCN(CC3CC=CCC3)CC2)cc1 (stereo not given),0,34,1,0
COc1ccc2cc(C(=O)CSc3ncccn3)ccc2c1,0,0,13,0
O=C(OCC(c1ccccc1)c1ccccc1)C1=COCCO1,0,5,-2,0
CN(CCOC(=O)C1COc2ccccc2O1)C(C)(C)C (stereo not given),0,15,2,0
COc1cc(Nc2cc(C)nc(Nc3cccc(N(C)C)c3)n2)cc(OC)c1OC,0,-8,48*,1
O=C1CCCN1CCn1cnc2c(Nc3ccc(N4CCOCC4)cc3)nc(Nc3ccc(N4CCOCC4)cc3)nc21,0,21,-3,3
CC1=NN(c2ccccc2)C(=O)/C1=C(/c1ccccc1)N1CCOCC1,0,-5,40*,1
Nc1ccc2oc(-c3ccccc3Cl)nc2c1,0,10,42*,-8
Cc1cc(C)cc(NC(=O)CSc2nnc3[nH]c(=O)cc(N)n23)c1,0,6,9,0
Cc1cccc2cc(CN(CCc3ccccc3)C(=O)c3ccncc3)c3nnnn3c12,1,12,-2,-1
COc1ccc(-n2nc(C(=O)c3ccccc3)c(C(F)(F)F)cc2=O)cn1,0,-2,49*,2
CCOC(=O)c1cnc2ccc(C(=O)OC)cc2c1Nc1ccc(C(=O)OC)cc1,0,5,3,-1
COc1cccc(Nc2cc(C)nc3ccc(Cl)cc23)c1,0,8,44*,0
COc1ccc(-c2noc(C3CCCN(C(=O)c4c(OC)cccc4OC)C3)n2)cc1 (stereo not given),0,-4,47*,1
O=C(O)/C=C/c1cccc(-c2cnn3c(N4CCC[C@H]4CO)ccnc23)c1,-1,-3,50*,-3
CC(Oc1ccc2c3c(c(=O)oc2c1)CCCC3)C(=O)O (stereo not given),0,-1,7,0
Cc1ccnc(NC(=S)NC(=O)c2cccc(Br)c2)c1,0,-5,33*,0
O=C(CN1CCN(c2ccccc2F)CC1)Nc1cc(C(F)(F)F)ccc1Cl,0,4,-1,0
c1ccc(C2=NNC(c3ccccc3)=NN2)cc1,0,5,42*,-6
CCOc1ccc(S(=O)(=O)N2c3ccccc3CC2C)cc1 (stereo not given),0,4,52*,1
